# Among all 310,000 compounds or so, about 14,000 (4.5%) showed an effect of 50% or more. Effects have a minus sign here. The list comes from a sample in which strong results are over-represented; it also holds similar structures and randomly drawn compounds.
# Molecular target: human ether-à-go-go-related gene (hERG) potassium channel (human, UniProt Q12809)
# Test: primary screen, population patch clamp on CHO cells stably expressing hERG; higher = less effect of the substance
# 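Note: peak tail current of the secondary pulse compared with the same well before compound.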
# Sequence of human ether-à-go-go-related gene (hERG) potassium channel (Q12809 whole entry, looked up): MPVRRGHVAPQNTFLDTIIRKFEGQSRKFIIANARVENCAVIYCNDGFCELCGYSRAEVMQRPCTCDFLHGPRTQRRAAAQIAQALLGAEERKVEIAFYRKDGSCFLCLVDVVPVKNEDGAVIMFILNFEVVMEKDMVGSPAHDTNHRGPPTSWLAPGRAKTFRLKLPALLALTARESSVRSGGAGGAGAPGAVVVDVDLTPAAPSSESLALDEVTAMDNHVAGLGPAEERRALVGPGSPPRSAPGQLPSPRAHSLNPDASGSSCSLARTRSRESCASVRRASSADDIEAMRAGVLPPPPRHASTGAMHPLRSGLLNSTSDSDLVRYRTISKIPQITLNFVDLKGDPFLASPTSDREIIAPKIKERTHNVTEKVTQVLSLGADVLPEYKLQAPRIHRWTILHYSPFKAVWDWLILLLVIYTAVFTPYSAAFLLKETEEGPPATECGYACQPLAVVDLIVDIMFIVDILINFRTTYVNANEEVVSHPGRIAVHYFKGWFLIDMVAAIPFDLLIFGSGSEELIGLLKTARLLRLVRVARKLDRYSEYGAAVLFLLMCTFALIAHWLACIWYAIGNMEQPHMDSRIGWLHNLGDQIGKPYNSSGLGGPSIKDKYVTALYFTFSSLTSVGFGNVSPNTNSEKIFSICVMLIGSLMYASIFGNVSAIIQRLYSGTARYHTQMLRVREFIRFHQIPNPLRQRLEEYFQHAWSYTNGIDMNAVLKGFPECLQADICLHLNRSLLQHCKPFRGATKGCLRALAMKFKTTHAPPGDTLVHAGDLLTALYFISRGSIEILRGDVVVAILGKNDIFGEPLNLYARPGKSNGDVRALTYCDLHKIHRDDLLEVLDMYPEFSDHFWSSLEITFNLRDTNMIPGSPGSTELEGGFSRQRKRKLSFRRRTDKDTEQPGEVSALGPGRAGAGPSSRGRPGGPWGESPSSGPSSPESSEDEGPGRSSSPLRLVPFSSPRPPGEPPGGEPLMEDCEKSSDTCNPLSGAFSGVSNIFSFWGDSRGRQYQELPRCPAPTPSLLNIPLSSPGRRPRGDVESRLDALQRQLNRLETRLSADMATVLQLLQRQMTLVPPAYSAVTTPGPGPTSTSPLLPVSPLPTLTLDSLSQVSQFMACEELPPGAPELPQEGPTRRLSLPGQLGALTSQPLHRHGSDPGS
row,SMILES,"hERG current change (%, negative = inhibition) at 10uM [%]"
1,CN1CCC(NC(=O)c2cc(-c3cccc(Br)c3)nc3ccccc23)CC1,-69.7
2,CCOc1ccc(N=Cc2c(O)c3ccccc3oc2=O)cc1,3.29
3,COCCN(C(=O)CCCC(=O)Nc1ccccn1)C(C(=O)NC1CCCCC1)c1ccc(C)cc1 (centres unmarked),-17.7
4,CCc1c(C)sc(NC(=O)CN2CCN(C(=O)c3ccco3)CC2)c1C(=O)OC,-39.7
5,Cc1ccc(C)c2[nH]c(=O)c(C(c3nnnn3CCc3ccccc3)N3CCOCC3)cc12 (centres unmarked),-59.4
6,CCc1ccccc1OCC(=O)OCC(=O)c1c(N)n(C)c(=O)n(C)c1=O,-53.6
7,CCOC(=O)N1CCC(N2C(=O)c3ccc(C(=O)O)cc3C2=O)CC1,9.66
8,COC(=O)c1cc(-c2ccc(Cl)cc2Cl)n[nH]1,14.1
9,COc1ccc(NS(=O)(=O)c2cccc(C(=O)NNC(=O)c3ccc(O)c(Cl)c3)c2)cc1,-0.207
10,C/C(=C\c1ccco1)CN1CCC(N2CCC(C(=O)N3CCOCC3)CC2)CC1,-78.9
11,CC(C)NS(=O)(=O)c1ccc(NCCCn2ccnc2)c([N+](=O)[O-])c1,-1.68
12,c1ccc(CSc2nnc3ccc(-c4ccncc4)nn23)nc1,7.44
13,COc1cccc(C2C(=O)N(C3CCCCC3)CC(=O)N2Cc2ccc(F)cc2)c1 (centres unmarked),-43.8
14,COc1ccc(-c2nnc(SCc3ccc(C(=O)O)cc3)o2)cc1OC,13.7
15,O=C(O)CCc1ccc(S(=O)(=O)N2CCOCC2)cc1,9.65
16,O=C(CN1CCCCC1)N1CCc2ccccc21,-6
17,COCCn1nnnc1C(c1ccccc1OC)N1CCN(c2ccccc2)CC1.Cl (centres unmarked),-4.6
18,O=C(NCc1ccncc1)c1cc(F)c(F)cc1Cl,14.2
19,Cn1c(Cc2ccccc2)nnc1SCc1nc2ccccc2c(=O)[nH]1,-1.69
20,Cc1ccc(S(=O)(=O)N2CCOCC2)cc1NC(=O)COC(=O)CCC(=O)c1cccs1,-13.8
21,CCN(CC)CCNC(=O)CNC(=S)N(CCCN1CCOCC1)Cc1cccs1,15.7

row,SMILES,"hERG current change (%, negative = inhibition) at 10uM [%]"
1,CC1(C)c2ccccc2N(CC(N)=O)C12C=Cc1ccccc1O2 (centres unmarked),-26
2,FC(F)Oc1ccc(NC(=S)NCC2COc3ccccc3O2)cc1 (centres unmarked),-5.83
3,O=c1[nH]cnc2c1c(-c1ccccc1)cn2-c1ccccc1,12.1
4,CCOc1cccc(CNCCO)c1OCc1ccc(Cl)cc1.Cl,-53.2
5,CCOc1ccc(N(CC(=O)NCc2ccc(F)cc2)C(=O)c2ccco2)cc1,-54.6
6,CCOc1[nH]n(-c2ccc(Cl)cc2)c(=O)c1C=NCc1cccnc1,-42.1
7,COc1ccc(NC(=O)COC(=O)C2CC2)c(OC)c1,-0.146
8,O=c1oc(-c2ccccc2NS(=O)(=O)c2ccc3ccccc3c2)nc2ccccc12,22.9
9,CCOC(=O)N1CCN(c2c(N3CC=C(c4ccccc4)CC3)c(=O)c2=O)CC1,-51.9
10,O=C(O)CCSc1nc2ccc(Br)cc2[nH]1,8.75
11,CCOc1ccc(N2CC(C(=O)N3CCc4ccccc4C3)CC2=O)cc1 (centres unmarked),-75
12,COc1ccc(/C=C(/NC(=O)c2ccc([N+](=O)[O-])cc2)C(=O)NC(C)(C)C)cc1,-40.8
13,CCCCn1c(N)c(N(CCOC)C(=O)CSCc2cccc(C)c2)c(=O)[nH]c1=O,9.08
14,CCc1ccc(OCC(=O)NNC(=O)c2c(CC)noc2C)cc1,10.8
15,O=C(NCc1nc2ccccc2[nH]1)c1cccc(S(=O)(=O)N2CCCCC2)c1,13.9
16,NC(=O)NC(=O)COC(=O)CNS(=O)(=O)c1ccc(F)c(F)c1F,13.3
17,CCN1CCCC1CNC(=O)c1[nH]c2ccc(OC)cc2c1C (centres unmarked),-51.2
18,CN(C)CCNc1nc2c(c(=O)[nH]c(=O)n2C)n1CC(O)COc1ccc(Cl)cc1 (centres unmarked),-20
19,CCOC(=O)C1CN(S(C)(=O)=O)c2cc(CC(=O)OC)ccc2O1 (centres unmarked),1.78
20,CCOC(=O)C(C)Sc1nc2c(c(=O)[nH]c(=O)n2C)n1Cc1ccc(Cl)cc1 (centres unmarked),-75

# — paper PMC4336329 (PLoS ONE, 2015)
